Source: PubChem (National Center for Advancing Translational Sciences (NCATS))
A selection: hits, their analogues and other compounds. The true share with any hit is near 11%.
JMJD2A Tudor inh – qHTS Assay for Inhibitors of JMJD2A-Tudor Domain; Lysine-specific demethylase 4A (Homo sapiens), O75164; AlphaScreen JMJD2A-Tudor / H3K4me3 peptide binding; Potency, µM (series often up to 114 µM), hits mostly inhibitors; 390,000 tested, 4.4% active; further: nearly all actives have a fitted effect of over 50% in size
G9a inh – qHTS Assay for Inhibitors of Histone Lysine Methyltransferase G9a; Histone-lysine N-methyltransferase EHMT2 (Homo sapiens), Q96KQ7; G9a H3K9 monomethylation, AlphaScreen, 2 h; Potency, µM (titrated, usually from 102 µM), most hits filed as inhibitors; 350,000 tested, 8.8% active; further: nearly all actives have a fitted effect of over 75% in size
Target sequence (Q96KQ7 913-1193 limits assumed): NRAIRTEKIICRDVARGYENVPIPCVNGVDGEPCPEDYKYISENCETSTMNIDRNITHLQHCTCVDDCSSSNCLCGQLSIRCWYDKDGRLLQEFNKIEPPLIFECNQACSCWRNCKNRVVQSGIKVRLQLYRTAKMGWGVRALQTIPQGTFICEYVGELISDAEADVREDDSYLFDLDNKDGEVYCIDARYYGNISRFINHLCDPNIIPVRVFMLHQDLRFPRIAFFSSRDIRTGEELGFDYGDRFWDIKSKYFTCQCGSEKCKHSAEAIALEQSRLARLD
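Using a bead-based AlphaScreen, monomethylated H3K9 product from 2 h room-temperature reactions (G9a 20 nM, peptide 500 nM, SAM 20 uM) was detected with 0.5 ug/mL rabbit anti-H3K9me1 antibody.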
HP1b binding inh – HTS for Inhibitors of HP1-beta Chromodomain Interactions with Methylated Histone Tails | AlphaScreen HP1-beta / biotin-H3K9me3 peptide binding | AID 540317, 2011 | Chromobox protein homolog 1 (Homo sapiens), P83916 | Potency, µM (titrated, usually from 114 µM), hits mostly inhibitors | 390,000 tested, 0.56% active; further: nearly all actives have a fitted effect of over 70% in size
Target sequence (P83916 whole entry, looked up): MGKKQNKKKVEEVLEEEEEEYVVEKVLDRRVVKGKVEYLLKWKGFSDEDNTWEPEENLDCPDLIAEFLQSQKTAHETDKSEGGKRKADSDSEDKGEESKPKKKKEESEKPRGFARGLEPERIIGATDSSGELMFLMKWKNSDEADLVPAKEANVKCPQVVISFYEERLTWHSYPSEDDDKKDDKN
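HP1-beta protein (50 nM final) preincubated 30 min at room temperature with biotinylated H3(1-18)K9me3 peptide (50 nM) in PBS pH 7.4, 0.01% Tween-20, then compound added for 30 min. AlphaScreen streptavidin donor/nickel chelate acceptor beads (10 ug/mL final), 30 min dark, luminescence read.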
L3MBTL1 inh – qHTS Assay for the Inhibitors of L3MBTL1; AlphaScreen L3MBTL1–H3K9me1 peptide binding; Potency, µM (titrated, usually from 57.1 µM), usual class: inhibitors; 230,000 tested, 0.66% active; AID 485360, 2010; further: nearly all actives have a fitted effect of over 60% in size
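AlphaScreen proximity signal between nickel-chelate acceptor and streptavidin donor beads (final 10 ug/mL) reports binding of 50 nM L3MBTL1 to 75 nM biotin-H3 K9me1 peptide; complex incubated with compounds 30 min at room temperature; cefsulodin titration as control.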
BAZ2B inh – qHTS Assay for Inhibitors of BAZ2B. Bromodomain adjacent to zinc finger domain protein 2B (Homo sapiens), Q9UIF8. AlphaScreen BAZ2B-H3K14Ac peptide displacement. Potency, µM (titrated, usually from 114 µM), hits mostly inhibitors. 360,000 tested, 4.4% active; further: nearly all actives have a fitted effect of over 60% in size
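AlphaScreen displacement: compounds (up to 110uM) incubated 30 min at room temperature with a preformed 50 nM BAZ2B/50 nM biotinylated H3K14Ac peptide complex in PBS pH 7.4 with Tween-20. Donor and acceptor beads at 10 ug/mL final added, 20 min light-protected before reading.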
Hits are given with their value; – = inactive; ? = inconclusive; · = no result given; [ ] = dose if it differs, or a comment. The call rests on the fitted dose curve; in most records, active means well fitted inhibition curve with a large enough effect; inconclusive means small, poorly fitted or top-dose-only effect; inactive means no such curve, though single readings can be large or run the other way.

SMILES | JMJD2A Tudor inh | G9a inh | HP1b binding inh | L3MBTL1 inh | BAZ2B inh
COc1ccc(S(=O)(=O)N2CCOCC2)cc1NC(=O)COC(=O)c1ccc([N+](=O)[O-])s1 | – | · | – | ? | ·
CCC(=O)c1ccccc1OCCCCn1cncn1 | 5.6µM | 8.9µM | ? | – | 28µM
Fc1cccc(CCN2CCNC[C@@H]2Cc2ccccc2)c1 | 56.2µM | · | – | · | ·
C/C(CC(=O)NC1CCCCC1)=N\NC(=O)c1ccccc1C | – | 40µM | – | · | –
CC(C)(C)c1ccc(OCC(O)CN2CCN(c3ccccn3)CC2)cc1 (stereo unspecified) | – | 50µM | – | · | ?
Cc1c(/C(O)=C2\C(=O)C(=O)N(CCCN(C)C)C2c2ccccc2)cnn1-c1ccccc1 (stereo unspecified) | – | – | – | – | –
C=C1CN(C(C(=O)OC)C(C)C)S(=O)(=O)c2ccc(F)cc21 (stereo unspecified) | – | · | – | · | ·
CCCN(CCC)CCNC(=O)c1cc2c(=O)n(C)c3ccccc3c2n1C | 35µM | ? | – | – | –
O=C(O)Cc1sc(N/N=C\c2ccncc2)nc1-c1ccccc1 | –[11.4 µM] | 2µM | – | – | –
CCOc1cc(N)c(Cl)cc1C(=O)NCC1CN(Cc2ccc(F)cc2)CCO1 (stereo unspecified) | 50µM | – | – | · | ·
COc1ccccc1C(=O)N1CCN(c2cccc(C(F)(F)F)c2)CC1 | – | ? | – | – | –
Cc1ccc(OCCCCn2ccnc2)c(Cl)c1 | ? | – | – | · | –
COc1ccc(-n2c(=O)c3ccc(C(=O)NCc4ccc(C)cc4)cc3n(Cc3ccc(Cl)cc3)c2=O)cc1 | – | – | – | · | ·
Oc1c(Br)cc(Br)cc1-c1nc2ccccc2s1 | – | – | – | · | –
CCC(C)(C)n1nnnc1C(c1cc2cc(OC)ccc2[nH]c1=O)N1CCc2ccccc21 (stereo unspecified) | ? | ? | – | – | ?
Oc1ccc(-c2nc(=S)[nH][nH]2)cc1 | 5.01µM | 1.26µM | – | – | –
O/N=C1\CCC\C1=C/c1ccco1 | – | 56µM | – | – | ?
O=C(CCCCn1c(=O)c2ccccc2n(CC(=O)Nc2ccccc2)c1=O)NCc1ccccc1Cl | – | – | – | · | –
Cc1cccc(-c2nsc(SCC(=O)N3CCCC3)n2)c1 | – | 40µM | – | – | –
Cc1cccc(CNC(=O)c2ccc3c(c2)N(C)C(=O)C2CCCCN32)c1 (stereo unspecified) | – | – | – | · | –
O=c1[nH]cc(-c2ccccc2)c(=O)[nH]1 | – | – | – | – | –
CCOC(=O)C1CCN(Cc2ccc3ccccc3c2)CC1 | 56µM | ? | ? | – | ?
Cc1cc(C)c(NC(=O)/C=C\C(=O)O)c([N+](=O)[O-])c1 | ? | 3.5µM | – | · | –
CC1=C(C(=O)Nc2ccccc2Cl)C(c2cccc(O)c2)n2ncnc2N1 (stereo unspecified) | – | – | – | · | –
COc1c(Br)cc(Br)cc1/C=N/n1c(C)nnc1C | 40µM | –[12.7 µM] | ? | · | –
SMILES | JMJD2A Tudor inh | G9a inh | HP1b binding inh | L3MBTL1 inh | BAZ2B inh
Cc1cccc(NC(=O)C(=O)NCCc2sc(-c3ccccc3)nc2C)c1C | – | – | – | · | –
COc1cccc(N2CCN(C(=O)c3cnc4c(-c5ccc(F)cc5)c(C)nn4c3C)CC2)c1 | – | – | – | · | ?
FC(F)(F)c1ccccc1-c1ccc2ncnc(NCCN3CCOCC3)c2c1 | · | –[0.501 µM] | · | · | ·
COc1ccc(OC)c(CNC(=O)c2cc3cc4ccc(OC)cc4nc3o2)c1 | – | – | – | · | ·
Cc1ccc2ncnc(NCc3ccco3)c2c1 | – | · | – | · | ·
CCOc1ccccc1C(=O)OCC(=O)Nc1ccc(N2CCCCC2)cc1 | – | ? | ? | · | –
CC1CCc2c(c3ccccc3n2C(=O)CCl)C1 (stereo unspecified) | ? | –[0.501 µM] | – | –[2.29 µM] | 79µM
CCSC1=C(C#N)C2(CCCC2)C(C#N)=C(N)N1 | ? | 20µM | – | – | –
CCC1OC(=O)C(C)[C@@H](O[C@H]2C[C@@](C)(OC)C(O)C(C)O2)C(C)[C@@H](O[C@@H]2OC(C)CC(N(C)C)C2O)[C@@](C)(O)CC(C)CN(C)C(C)C(O)[C@]1(C)O (stereo partly specified) | · | –[2.33 µM] | · | · | ·
